Measurements taken from PubChem BioAssay.
For some assays here: Entries with a potency or affinity are not part of this list. Active and inactive are the calls of the source.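 The calls were made as follows, unless noted: active = fluorescence ratio normalized to control raised more than 50% in primary screen plus both repeat runs; inactive = the rest.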

Experiments:
[1] = system: TRPC4 beta (transient receptor potential cation channel C4), mouse; test: activators of mouse TRPC4 channel, confirmation, cell-based, Fluo4 calcium, HEK293 TRPC4beta/mu-opioid, duplicates, 10 µM (AID 2426); settings: Fluo4 calcium fluorescence, at 10 µM; stronger effect = higher value
[2] = system: transient receptor potential cation channel C4 beta (TRPC4), mouse; test: activators of mouse TRPC4 channel, confirmation, cell-based, second round, Fluo4, HEK293 TRPC4beta/mu-opioid, 1 µM (AID 2461;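 active = primary screen active and over 50% activation in each of two duplicate runs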); settings: Fluo4 calcium fluorescence, at 1 µM; stronger effect = higher value
[3] = system: TRPC4 (transient receptor potential cation channel C4 beta), mouse; test: positive allosteric modulators of mouse TRPC4, confirmation, cell-based, second round, Fluo-4, HEK293 TRPC4beta/mu-opioid, 1 µM (AID 2554;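 active = primary screen hit whose fluorescence ratio, in both repeats, exceeds the weak agonist control mean by 3 SD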); settings: DAMGO EC20, Fluo-4 calcium flux, at 1 µM; stronger effect = higher value
[4] = system: TRPC4 beta (transient receptor potential cation channel C4), mouse; test: positive allosteric modulators of mouse TRPC4, confirmation, cell-based, Fluo-4, HEK293 TRPC4beta/mu-opioid (AID 2555;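 active = primary screen hit whose calcium fluorescence ratio, in both repeats, exceeds the weak agonist control mean by 3 SD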); settings: DAMGO EC20, Fluo-4 calcium flux, at 10 µM; stronger effect = higher value
[5] = target: Short transient receptor potential channel 4 (Mus musculus) (UniProt Q9QUQ5); test: inhibitors of mouse TRPC4 channel, confirmation, cell-based, Fluo4, HEK293 TRPC4beta/mu-opioid (AID 2636;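 active = calcium signal cut by more than 3 SD below the full-agonist control yet still positive, in both repeats and the earlier primary screen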); settings: DAMGO, Fluo4 calcium flux, at 10 µM; stronger effect = higher value
Chain of Short transient receptor potential channel 4 (Mus musculus) (Q9QUQ5 whole entry, looked up): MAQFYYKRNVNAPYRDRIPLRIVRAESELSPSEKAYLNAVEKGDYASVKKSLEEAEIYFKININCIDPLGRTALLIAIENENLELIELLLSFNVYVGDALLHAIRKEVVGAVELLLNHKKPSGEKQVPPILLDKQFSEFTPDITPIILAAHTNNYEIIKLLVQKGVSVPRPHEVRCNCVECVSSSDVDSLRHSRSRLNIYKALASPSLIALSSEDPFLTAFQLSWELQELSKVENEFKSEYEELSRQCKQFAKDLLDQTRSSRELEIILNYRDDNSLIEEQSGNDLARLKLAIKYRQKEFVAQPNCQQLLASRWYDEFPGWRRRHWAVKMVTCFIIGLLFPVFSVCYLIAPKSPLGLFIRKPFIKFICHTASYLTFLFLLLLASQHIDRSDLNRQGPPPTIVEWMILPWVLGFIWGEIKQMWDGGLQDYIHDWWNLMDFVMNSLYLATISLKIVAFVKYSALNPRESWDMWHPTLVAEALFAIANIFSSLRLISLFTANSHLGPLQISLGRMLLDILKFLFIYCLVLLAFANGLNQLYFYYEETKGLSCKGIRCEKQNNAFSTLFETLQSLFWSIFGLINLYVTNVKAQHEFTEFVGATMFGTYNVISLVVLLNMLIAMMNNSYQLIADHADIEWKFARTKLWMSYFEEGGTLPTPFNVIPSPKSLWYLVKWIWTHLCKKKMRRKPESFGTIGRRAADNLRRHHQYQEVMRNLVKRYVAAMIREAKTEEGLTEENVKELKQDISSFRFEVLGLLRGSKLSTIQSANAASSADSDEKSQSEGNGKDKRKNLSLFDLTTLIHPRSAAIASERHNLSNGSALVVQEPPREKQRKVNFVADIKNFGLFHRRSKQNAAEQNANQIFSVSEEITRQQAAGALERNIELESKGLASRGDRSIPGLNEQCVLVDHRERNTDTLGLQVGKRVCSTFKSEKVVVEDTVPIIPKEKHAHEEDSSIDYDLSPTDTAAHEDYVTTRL

[6] = target: Short transient receptor potential channel 4 (Mus musculus) (UniProt Q9QUQ5); test: inhibitors of mouse TRPC4 channel, confirmation, cell-based, second round, Fluo4, HEK293 TRPC4beta/mu-opioid, 1 µM (AID 2637;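 active = calcium signal ratio cut to more than 3 SD under the fully stimulated control mean yet still positive, in both repeats and the primary screen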;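 as to inhibition: percent of integrated ratio relative to wells lacking test compound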); settings: Fluo4 calcium flux, DAMGO, at 1 µM; stronger effect = higher value
[7] = target: Short transient receptor potential channel 4 (Mus musculus) (UniProt Q9QUQ5); test: mouse TRPC4 channel activators, dose response, cell-based, HEK293 TRPC4/mu-opioid, Fluo-4 calcium (AID 434937;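 active = primary screen activator hit with a dose response curve and TRPC4 channel activation at any tested dose; inactive = no activation, no dose response, or not a primary hit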)
[8] = target: Short transient receptor potential channel 4 (Mus musculus) (UniProt Q9QUQ5); test: TRPC4 positive allosteric modulators, dose response, cell-based, HEK293 TRPC4/mu-opioid, Fluo-4 calcium, EC20 DAMGO (AID 434941;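 active = earlier screen potentiator hit that boosts the TRPC4 ion channel at some dose, with a dose response; inactive = no potentiation, no dose response, or not a prior hit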;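 also: calcium entry triggered by an EC20 dose of DAMGO at the co-expressed mu-opioid receptor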)
[9] = target: Short transient receptor potential channel 6 (Mus musculus) (UniProt Q61143); test: inhibition of mouse TRPC6 channel, confirmation, selectivity assay for TRPC4 inhibitor project, cell-based, HEK293, membrane potential dye, duplicate (AID 434948;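 active = active in primary screen and both duplicates, each dropping signal beyond three positive-control SD with fluorescence still positive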); settings: HEK293 TRPC6, membrane potential dye fluorescence, at 10 µM; inhibition: stronger effect = higher value, stimulated with maximal-effect acetylcholine unless noted; outcome: stimulated with maximal-effect acetylcholine unless noted
Chain of Short transient receptor potential channel 6 (Mus musculus) (Q61143 whole entry, looked up): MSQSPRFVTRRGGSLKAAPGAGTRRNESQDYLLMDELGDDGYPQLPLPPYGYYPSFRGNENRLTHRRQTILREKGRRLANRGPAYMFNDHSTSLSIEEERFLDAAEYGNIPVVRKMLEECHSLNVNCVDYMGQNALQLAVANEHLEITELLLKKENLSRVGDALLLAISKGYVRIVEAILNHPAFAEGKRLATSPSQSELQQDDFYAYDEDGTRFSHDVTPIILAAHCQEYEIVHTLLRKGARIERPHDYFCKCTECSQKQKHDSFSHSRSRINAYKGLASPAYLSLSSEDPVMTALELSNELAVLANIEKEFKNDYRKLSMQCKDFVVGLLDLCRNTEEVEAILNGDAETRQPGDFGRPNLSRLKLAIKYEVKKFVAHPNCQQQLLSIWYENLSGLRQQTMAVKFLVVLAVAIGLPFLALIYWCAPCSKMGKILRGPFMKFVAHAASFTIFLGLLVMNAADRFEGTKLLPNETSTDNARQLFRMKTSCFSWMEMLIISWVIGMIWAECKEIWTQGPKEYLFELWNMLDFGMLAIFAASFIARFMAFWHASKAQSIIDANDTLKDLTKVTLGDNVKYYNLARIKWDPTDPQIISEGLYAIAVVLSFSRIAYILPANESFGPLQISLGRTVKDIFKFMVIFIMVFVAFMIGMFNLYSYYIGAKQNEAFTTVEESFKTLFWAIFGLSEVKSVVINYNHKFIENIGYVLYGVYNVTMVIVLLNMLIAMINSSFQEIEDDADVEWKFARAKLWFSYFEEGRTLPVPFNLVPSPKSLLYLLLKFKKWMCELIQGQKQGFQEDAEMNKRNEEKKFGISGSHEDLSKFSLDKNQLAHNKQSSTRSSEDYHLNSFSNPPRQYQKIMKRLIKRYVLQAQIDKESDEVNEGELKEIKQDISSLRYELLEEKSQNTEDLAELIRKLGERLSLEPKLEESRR

[10] = target: Short transient receptor potential channel 6 (Mus musculus) (UniProt Q61143); test: activation of mouse TRPC6 channel, confirmation, selectivity assay for TRPC4 activator project, cell-based, HEK293, membrane potential dye, duplicate (AID 434950;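 active = membrane potential signal rise above negative control mean plus 3 SD in both duplicates, also active in the earlier TRPC4 screen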); settings: HEK293 TRPC6, membrane potential fluorescence, at 10 µM; stronger effect = higher value
[11] = target: Short transient receptor potential channel 6 (Mus musculus) (UniProt Q61143); test: TRPC6 potentiation by TRPC4 potentiator hits, confirmation, selectivity assay for TRPC4 potentiator project, HEK293 cells, membrane potential dye, duplicate (AID 434952;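 active = compound raising the membrane signal above positive-control mean plus 3 SD in both repeats, and a primary screen hit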); settings: HEK293 TRPC6, membrane potential dye fluorescence, at 10 µM; maximal acetylcholine added after compound unless noted
[12] = target: Short transient receptor potential channel 4 (Mus musculus) (UniProt Q9QUQ5); test: calcium flux activators in TRPC4/5HT1a cells, counter-screen for TRPC4 activator project, cell-based, second counter screen, HEK293 TRPC4/5HT1a, Fluo-4 (AID 434977;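 active = calcium signal rise above buffer-control mean plus 5 SD in both duplicates, and also a hit in the primary screen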); settings: Fluo-4 calcium flux, at 10 µM; stronger effect = higher value
[13] = calcium flux inhibitors in TRPC4/5HT1a cells, confirmation, counter-screen for TRPC4 inhibitor project, cell-based, second counter screen, HEK293 TRPC4/5HT1a, Fluo-4 (AID 434978;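 active = primary screen active whose calcium signal fell more than 3 SD beyond the full-serotonin control mean in both duplicate plates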;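 as to outcome: serotonin given first at submaximal then at maximal dose after compound preincubation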); settings: Fluo-4 calcium flux, at 10 µM; inhibition: stronger effect = higher value, serotonin added to trigger calcium flux unless noted; outcome: serotonin added to trigger calcium flux unless noted
[14] = system: TRPC4 (mouse), co-expressed with 5HT1a in HEK293; test: calcium flux potentiators in TRPC4/5HT1a cells, confirmation, counter-screen for TRPC4 potentiator project, cell-based, second counter screen, HEK293 TRPC4/5HT1a, Fluo-4 (AID 434979;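 active = signal rise over 3 SD above mean of control wells given weak agonist, in both repeats and first screen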); settings: Fluo-4 calcium flux, at 10 µM; outcome: serotonin added at its EC20 dose unless noted; potentiation: stronger effect = higher value, serotonin added at its EC20 dose unless noted
[15] = calcium flux activation in mu-opioid HEK293 cells, confirmation, counter-screen for TRPC4 activator project, cell-based, HEK293 mu-opioid receptor line (AID 449723;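 active = hit in primary screen, with calcium signal over 5 SD above buffer well mean in both duplicates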;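 also: counter screen cells carry the mu-opioid receptor alone and lack TRPC4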); settings: Fluo-4 calcium fluorescence, at 10 µM; stronger effect = higher value
[16] = calcium flux enhancement in mu-opioid HEK293 cells, confirmation, counter-screen for TRPC4 allosteric potentiator project, cell-based, HEK293 mu-opioid receptor line (AID 449724;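 active = calcium signal rise more than 3 SD above the low-dose agonist control mean, in both duplicate plates and the primary screen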); settings: Fluo-4 calcium flux, at 10 µM; compound added before EC20 DAMGO stimulus unless noted
[17] = target: Short transient receptor potential channel 4 (Mus musculus) (UniProt Q9QUQ5); test: mouse TRPC4 channel inhibitors, dose response, cell-based, HEK293 TRPC4/mu-opioid, Fluo-4 calcium (AID 434942;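 active = primary screen inhibitor hit that blocks the TRPC4 channel at some tested dose, yielding a dose curve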)

COc1ccc(OC)c(N2Cc3ccccc3C2=N)c1
active: inhibition [5] 96% | inhibition [6] 56% | inhibition [13] 21.8%
inactive: outcome [1] | outcome [2] | outcome [3] | outcome [4] | outcome [7] | outcome [8] | outcome [9] | outcome [10] | outcome [11] | outcome [12] | outcome [14] | outcome [15] | outcome [16]

O=C(c1cccc(C(F)(F)F)c1)C1CCCN(Cc2ccccc2O)C1 (stereo not given)
active: inhibition [5] 87% | inhibition [13] 24.6%
inactive: outcome [1] | outcome [2] | outcome [3] | outcome [4] | outcome [6] | outcome [7] | outcome [8] | outcome [9] | outcome [10] | outcome [11] | outcome [12] | outcome [14] | outcome [15] | outcome [16]

CCNc1cc(N2CCNCC2)ccc1[N+](=O)[O-]
active: potentiation [3] 35% | potentiation [4] 19% | potentiation [14] 17.7%
inactive: outcome [1] | outcome [2] | outcome [5] | outcome [6] | outcome [7] | outcome [8] | outcome [17] | outcome [9] | outcome [10] | outcome [11] | outcome [12] | outcome [13] | outcome [15] | outcome [16]

CCn1ccnc1CN1CCCC(C(=O)c2cccc(C(F)(F)F)c2)C1 (stereo not given)
inactive: outcome [1] | outcome [2] | outcome [3] | outcome [4] | outcome [5] | outcome [6] | outcome [7] | outcome [8] | outcome [17] | outcome [9] | outcome [10] | outcome [11] | outcome [12] | outcome [13] | outcome [14] | outcome [15] | outcome [16]

CC(Cc1ccccc1Sc1ccccc1O)N(C)C (stereo not given)
active: inhibition [5] 99% | inhibition [6] 70% | inhibition [9] 50.5% | inhibition [13] 33%
inactive: outcome [1] | outcome [2] | outcome [3] | outcome [4] | outcome [7] | outcome [8] | outcome [10] | outcome [11] | outcome [12] | outcome [14] | outcome [15] | outcome [16]

CCOC(=O)C1(c2ccccc2)CCN(CC(=O)Nc2ccc(C)cc2)CC1
inactive: outcome [1] | outcome [2] | outcome [3] | outcome [4] | outcome [6] | outcome [7] | outcome [8] | outcome [9] inactive [setting not given] | outcome [10] | outcome [11] inactive [setting not given] | outcome [12] | outcome [13] inactive [setting not given] | outcome [14] inactive [setting not given] | outcome [15] | outcome [16] inactive [setting not given]
active: inhibition [5] 80%

COc1ccc(OC)c(CN2CCCC(C(=O)c3sccc3C)C2)c1 (stereo not given)
active: inhibition [5] 97% | inhibition [6] 50% | inhibition [13] 25.9%
inactive: outcome [1] | outcome [2] | outcome [3] | outcome [4] | outcome [7] | outcome [8] | outcome [9] | outcome [10] | outcome [11] | outcome [12] | outcome [14] | outcome [15] | outcome [16]

Cc1ccc(CN2C3CCCC2CC(NC(=S)NCc2ccccc2)C3)cc1 (stereo not given)
active: inhibition [5] 88% | inhibition [13] 36.3%
inactive: outcome [1] | outcome [2] | outcome [3] | outcome [4] | outcome [6] | outcome [7] | outcome [8] | outcome [9] | outcome [10] | outcome [11] | outcome [12] | outcome [14] | outcome [15] | outcome [16]

CCN(CC)P(=O)(/C=C(\Cl)c1ccccc1)/C=C(\Cl)c1ccccc1
active: potentiation [3] 7%
inactive: outcome [1] | outcome [2] | outcome [4] | outcome [5] | outcome [6] | outcome [7] | outcome [8] | outcome [17] | outcome [9] | outcome [10] | outcome [11] | outcome [12] | outcome [13] | outcome [14] | outcome [15] | outcome [16]

c1ccc2nc(OCCN3CC3)ccc2c1
inactive: outcome [1] | outcome [2] | outcome [3] | outcome [5] | outcome [6] | outcome [7] | outcome [8] | outcome [17] | outcome [9] | outcome [10] | outcome [11] | outcome [12] | outcome [13] | outcome [15] | outcome [16]
active: potentiation [4] 17% | potentiation [14] 16.5%

COc1ccc(Br)cc1CN1CCN(C(=O)Cc2ccccc2)CC1
inactive: outcome [1] | outcome [2] | outcome [3] | outcome [4] | outcome [6] | outcome [7] | outcome [8] | outcome [9] | outcome [10] | outcome [11] | outcome [12] | outcome [14] | outcome [15] | outcome [16]
active: inhibition [5] 89% | inhibition [13] 20.6%

CCOC(=O)C(O)(c1ccc(NC(=S)NC(=O)c2ccc(Cl)cc2Cl)c(C)c1)C(F)(F)F (stereo not given)
active: potentiation [4] 31% | potentiation [14] 28.1%
inactive: outcome [1] | outcome [2] | outcome [3] | outcome [5] | outcome [6] | outcome [7] | outcome [17] | outcome [9] | outcome [10] | outcome [11] | outcome [12] | outcome [13] | outcome [15] | outcome [16]

Oc1c(Br)cc(Br)cc1CN1CCN(Cc2ccccc2)CC1
inactive: outcome [1] | outcome [2] | outcome [3] | outcome [5] | outcome [6] | outcome [7] | outcome [8] | outcome [17] | outcome [9] inactive [setting not given] | outcome [10] | outcome [11] inactive [setting not given] | outcome [12] | outcome [13] inactive [setting not given] | outcome [15] | outcome [16] inactive [setting not given]
active: potentiation [4] 44% | potentiation [14] 20.2% [stronger effect = higher value]

COc1ccc(C[C@@H]2c3cc(O)c(OC)cc3CCN2C)cc1O
inactive: outcome [1] | outcome [2] | outcome [3] | outcome [4] | outcome [5] | outcome [6] | outcome [7] | outcome [8] | outcome [17] | outcome [9] | outcome [10] | outcome [11] | outcome [12] | outcome [13] | outcome [14] | outcome [15] | outcome [16]
